Unmarked numbers belong to inactive results. Results filed as inconclusive are left out. Active and inactive are the calls of the source. The call rests on the fitted dose curve; in most records, active means well fitted curve in the direction sought with a large enough effect in the repeat runs; inconclusive means weak or mixed curves; inactive means no such curve, though single readings can be large; an effect the other way counts as inactive or inconclusive.

The nature of assay [1]: A CellTox Green Cytotoxicity Assay to monitor cytotoxicity in HEK293 cells - 40 hour (AID 1224871). Further: nearly all actives have a fitted effect of over 45% in size. Further: potency means the concentration at half of the fitted maximal effect. In outline: (§1)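 Fluorescence from a DNA-binding dye excluded by viable cells was measured repeatedly in the same HEK293 wells (600 cells/well) during continuous compound exposure at 37 C. Each assay gives one read point: 0, 8, 16, 24, 32 or 40 h.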
The nature of assay [2]: qHTS RealTime-Glo MT Cell Viability Assay in HepG2 cells - 8 hour (AID 1224873). Further: nearly all actives have a fitted effect of over 55% in size. Further: potency means the concentration at half of the fitted maximal effect. The gist of the method: (§2)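 HepG2 cells (600/well) mixed with RealTime-Glo MT reagent, settled 5 h at 37 C/5% CO2 before compound addition. Nonlytic NanoLuc luminescence from viable-cell prosubstrate reduction read repeatedly during 40 h treatment at 37 C.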
(In general: qHTS replaces the single test concentration by a dilution series.)

The nature of assay [3]: qHTS RealTime-Glo MT Cell Viability Assay in HEK293 cells - 40 hour (AID 1224874). Further: nearly all actives have a fitted effect of over 50% in size. Further: potency means the concentration at half of the fitted maximal effect. The conditions noted are these: RealTime-Glo luminescence; max response: active compounds read low. In outline:
(§3)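 Luminescence, which tracks viable cell number through reduction of the prosubstrate to a NanoLuc substrate, was read over continuous 37 C culture. Cells (600/well) were premixed with reagent and rested 5 h before 23 nL of compound in DMSO was pinned.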

The nature of assay [4]: A CellTox Green Cytotoxicity Assay to monitor cytotoxicity in HEK293 cells - 24 hour (AID 1224875). Further: nearly all actives have a fitted effect of over 45% in size. Further: potency means the concentration at half of the fitted maximal effect. In outline: as §1
Assay [5] can be described thus: A CellTox Green Cytotoxicity Assay to monitor cytotoxicity in HepG2 cells - 16 hour (AID 1224876). Further: nearly all actives have a fitted effect of over 45% in size. Further: potency means the concentration at half of the fitted maximal effect. The gist of the method: (§4)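 Real-time cytotoxicity: fluorescence of a cell-impermeant cyanine dye binding DNA of dead HepG2 cells, measured repeatedly (0–40 h) during compound exposure at 37 C. Cells seeded 600/well with reagent, dosed after 5 h.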
Assay [6] in a line: A CellTox Green Cytotoxicity Assay to monitor cytotoxicity in HepG2 cells - 24 hour (AID 1224878). Further: nearly all actives have a fitted effect of over 45% in size. Further: potency means the concentration at half of the fitted maximal effect. In outline: as §4
A short description of assay [7]: A CellTox Green Cytotoxicity Assay to monitor cytotoxicity in HepG2 cells - 40 hour (AID 1224879). Further: nearly all actives have a fitted effect of over 40% in size. Further: potency means the concentration at half of the fitted maximal effect. In outline:
as §4

The nature of assay [8]: A CellTox Green Cytotoxicity Assay to monitor cytotoxicity in HEK293 cells - 32 hour (AID 1224881). Further: nearly all actives have a fitted effect of over 40% in size. Further: potency means the concentration at half of the fitted maximal effect. The gist of the method:
as §1

The nature of assay [9]: A CellTox Green Cytotoxicity Assay to monitor cytotoxicity in HepG2 cells - 0 hour (AID 1224882). Further: nearly all actives have a fitted effect of over 35% in size. Further: potency means the concentration at half of the fitted maximal effect. The gist of the method:
as §4

A short description of assay [10]: A CellTox Green Cytotoxicity Assay to monitor cytotoxicity in HepG2 cells - 32 hour (AID 1224883). Further: nearly all actives have a fitted effect of over 50% in size. Further: potency means the concentration at half of the fitted maximal effect. The gist of the method:
as §4

A short description of assay [11]: A CellTox Green Cytotoxicity Assay to monitor cytotoxicity in HEK293 cells - 8 hour (AID 1224884). Further: nearly all actives have a fitted effect of over 35% in size. In outline: as §1
Assay [12] can be described thus: qHTS RealTime-Glo MT Cell Viability Assay in HEK293 cells - 8 hour (AID 1224887). Further: nearly all actives have a fitted effect of over 50% in size. Further: potency means the concentration at half of the fitted maximal effect. In outline: as §3
Assay [13] is described as follows: A CellTox Green Cytotoxicity Assay to monitor cytotoxicity in HEK293 cells - 16 hour (AID 1224888). Further: nearly all actives have a fitted effect of over 35% in size. Further: potency means the concentration at half of the fitted maximal effect. In outline:
as §1

The nature of assay [14]: qHTS RealTime-Glo MT Cell Viability Assay in HepG2 cells - 40 hour (AID 1224870). Further: nearly all actives have a fitted effect of over 50% in size. In outline: as §2
Assay [15] is described as follows: qHTS RealTime-Glo MT Cell Viability Assay in HEK293 cells - 16 hour (AID 1224872). Further: nearly all actives have a fitted effect of over 50% in size. Further: potency means the concentration at half of the fitted maximal effect. In outline: (§5)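 Nonlytic real-time viability readout: viable cells convert prosubstrate to NanoLuc substrate, giving luminescence proportional to live cell number. HEK293, 600 cells/well, compound added after 5 h, continuous culture at 37 C.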
Assay [16] can be described thus: qHTS RealTime-Glo MT Cell Viability Assay in HEK293 cells - 0 hour (AID 1224880). Further: nearly all actives have a fitted effect of over 45% in size. Further: potency means the concentration at half of the fitted maximal effect. The gist of the method:
as §3

Assay [17] is described as follows: qHTS RealTime-Glo MT Cell Viability Assay in HepG2 cells - 16 hour (AID 1224885). Further: nearly all actives have a fitted effect of over 50% in size. Further: potency means the concentration at half of the fitted maximal effect. In outline:
(§6)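 Luminescence read-out: viable HepG2 cells reduce a prosubstrate to a NanoLuc substrate, giving a signal proportional to live cell number. Reads taken at 0, 8, 16, 24, 32 and 40 h of compound exposure at 37 C.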

A short description of assay [18]: qHTS RealTime-Glo MT Cell Viability Assay in HEK293 cells - 24 hour (AID 1224886). Further: nearly all actives have a fitted effect of over 50% in size. Further: potency means the concentration at half of the fitted maximal effect. In outline:
as §5

The nature of assay [19]: qHTS RealTime-Glo MT Cell Viability Assay in HepG2 cells - 0 hour (AID 1224889). Further: nearly all actives have a fitted effect of over 50% in size. Further: potency means the concentration at half of the fitted maximal effect. The gist of the method:
as §6

Assay [20] is described as follows: qHTS RealTime-Glo MT Cell Viability Assay in HepG2 cells - 32 hour (AID 1224877). Further: nearly all actives have a fitted effect of over 55% in size. Further: potency means the concentration at half of the fitted maximal effect. In outline: as §6
On the % scale 0 is the no-effect control and ±100 the full control effect.

Turning to `C[C@@H](CN(C)C)CN1c2ccccc2Sc2ccccc21`, the Potency is 16.9 µM (active) in assay [1]; 23.9 µM (active) in assay [3]; 23.9 µM (active) in assay [5]; 26.8 µM (active) in [6]; 26.8 µM (active) in assay [7]; 13.4 µM (active) in [8]. Further, the Potency in [10] is 26.8 µM (active). Also, the Potency entry in [2], in assay [4], in [9], in assay [11], in assay [12] and in assay [13] was “inactive” throughout.

On to `C=Cc1ccc(S(=O)(=O)O)cc1`, for which the Potency entry in [14], in assay [15], in [2], in assay [16], in assay [17] and in assay [18] was “inactive” throughout. Further, the Potency entry in [12] and in [19] was “inactive” throughout. The max response in assay [3] is -10.1%. For the same molecule, the Potency was 49 µM (active) in assay [6], 54.9 µM (active) in [7], 49 µM (active) in [9] and 54.9 µM (active) in assay [10].

Turning to `COc1ccccc1N1CCN(CCCCNC(=O)c2ccc(-c3ccc(C(C)=O)cc3)cc2)CC1`, the Potency result in [14], in assay [2], in assay [4], in assay [5], in [20] and in assay [16] was “inactive” each time. For the same molecule, the Potency result in assay [9], in assay [11], in [17], in assay [13] and in assay [19] was “inactive” in each case. The Potency in assay [15] was 1.9 µM (active); in assay [3] it was 1.9 µM (active); in [18], 1.69 µM (active).

Consider `COc1ccccc1NC(=O)c1cc2ccccc2cc1O`, for which the Potency result in assay [1], in assay [4], in assay [5], in [16], in assay [8] and in [9] was “inactive” throughout. Further, the Potency result in assay [10], in assay [11], in assay [13] and in assay [19] was “inactive” each time. Moreover, the Potency in assay [3], in assay [18] and in [12] was 34.7 µM (active) each time.

For `CCCC(C(=O)OCCN(CC)CC)(c1ccccc1)c1ccccc1`, the Potency entry in assay [14], in [2], in [20], in [16], in assay [9] and in assay [11] was “inactive” in each case. For the same molecule, the Potency result in assay [13] and in assay [19] was “inactive” each time. For the same molecule, the Potency in assay [3] and in [18] was 21.3 µM (active) throughout.

Take `Oc1cc2c(cc1O)[C@H]1c3ccc(O)c(O)c3OC[C@@]1(O)C2`: the max response in [3] was -26.5%. For the same molecule, the Potency in assay [4] is 49.6 µM (active); in [20], 55.6 µM (active); in [17] it was 44.2 µM (active); in assay [12], 22.2 µM (active); in [13], 49.6 µM (active). In addition, the Potency result in assay [5], in [6], in [16], in assay [9], in [18] and in assay [19] was “inactive” in each case.

As to `Cc1cc2c(OCC(CNC(C)(C)C)OC(=O)c3ccccc3)cccc2[nH]1` (stereo unspecified), the Potency result in assay [14], in [2], in assay [4], in assay [5], in assay [16] and in assay [9] was “inactive” in each case. In addition, the Potency result in assay [11], in [17], in assay [12] and in assay [13] was “inactive” throughout. Besides, in assay [3], the max response was -21.5%.

As to `O=C=Nc1cccc(C(F)(F)F)c1`, the Potency entry in assay [14], in [5], in assay [6], in assay [7], in assay [16] and in [9] was “inactive” in each case. Moreover, the Potency entry in [10], in [11], in assay [17], in [12] and in assay [19] was “inactive” throughout.

Regarding `CN1CCCC(n2nc(Cc3ccc(Cl)cc3)c3ccccc3c2=O)CC1` (stereo unspecified), the Potency in assay [15] was 7.56 µM (active); in assay [3] it was 9.52 µM (active); in assay [5], 26.8 µM (active); in [6], 23.9 µM (active); in [7], 23.9 µM (active); in assay [8], 30.1 µM (active). The Potency in assay [10] is 23.9 µM (active); in assay [18], 8.49 µM (active); in [12], 7.56 µM (active). In addition, the Potency entry in [2], in assay [16], in assay [9], in assay [11], in assay [17] and in assay [13] was “inactive” in each case.

For the molecule `c1csc(SSc2cccs2)c1`, the Potency result in assay [4], in assay [5], in assay [16], in assay [9] and in assay [13] was “inactive” throughout.

Turning to `CCOC(=O)C1=C(C)NC(C)=C(C(=O)OC)C1c1cccc(Cl)c1Cl` (stereo unspecified), the Potency entry in assay [1], in assay [4], in assay [5], in [6], in [7] and in [9] was “inactive” each time. Moreover, the Potency result in [10], in assay [11], in [12] and in assay [13] was “inactive” in each case. Moreover, the values for the Potency in assay [16], in assay [17] and in assay [19] were 5.35 µM (active), 19 µM (active) and 6.74 µM (active), respectively.

For the molecule `Nc1nnc(-c2ccc([N+](=O)[O-])o2)o1`, the Potency result in [1], in assay [15], in [2], in assay [4], in assay [5] and in [6] was “inactive” each time. Moreover, the Potency result in assay [16], in assay [8], in [9], in assay [11], in assay [18] and in [12] was “inactive” in each case. In addition, the Potency entry in [13] and in assay [19] was “inactive” in each case. The max response in [3] was -27%.

Consider `CN(C(=O)CN(CCO)CC(=O)N(C)C(C)(C)Cc1ccccc1)C(C)(C)Cc1ccccc1`, for which the Potency in assay [1] is 23.9 µM (active); in [3], 19 µM (active); in assay [5] it was 23.9 µM (active); in assay [6] it was 23.9 µM (active); in [7], 23.9 µM (active); in [10], 23.9 µM (active). The Potency in assay [18] is 19 µM (active). For the same molecule, the Potency result in assay [16] and in [9] was “inactive” throughout.

Consider `Brc1cc2ccccc2c2ccccc12`, for which the Potency result in assay [14], in assay [2], in [4], in assay [5], in assay [20] and in assay [6] was “inactive” in each case. Besides, the Potency result in [16], in assay [9], in assay [10], in [11], in assay [17] and in assay [13] was “inactive” each time. The Potency result in [19] is “inactive”. Besides, the Potency in assay [7] was 39.2 µM (active).

Regarding `CCOc1ccc(Cc2nccc3cc(OCC)c(OCC)cc23)cc1OCC`, the Potency entry in assay [1], in [4], in assay [5], in [6], in assay [16] and in assay [8] was “inactive” throughout. In addition, the Potency result in assay [9], in [11], in assay [13] and in assay [19] was “inactive” throughout. Moreover, the Potency was 9.52 µM (active) in assay [15]; 12 µM (active) in assay [2]; 5.35 µM (active) in [3]; 7.56 µM (active) in [7]; 5.35 µM (active) in assay [10]; 19 µM (active) in [17]. Also, the Potency was 7.56 µM (active) in [18] and 10.7 µM (active) in assay [12].

The values above are taken from PubChem BioAssay (Tox21).
